Test systems include CDC2L2; CDK2; CDK3; CDK4-cyclinD1; CDK4-cyclinD3; CDK4; CDK5; CDK7.
Holding throughout (details): concentration: 1 μM, replicates: in singlicate; n = 1
In a further assay the test system is T1, CDC2L5.
T1 construct: gene CDK13

The test system of the next assay is T2, CDK11.
T2 construct: gene CDK19

Each structure is given as a SMILES string.
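Also: KINOMEscan kinase panel screen.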

For the molecule `CC(=O)N1CCN(c2ccc(Nc3nccc(-c4sc(C(C)C)nc4-c4cccc(NS(=O)(=O)c5cccc(Cl)c5)c4)n3)cn2)CC1` [GSK1660437], the “%Inh” value in the assay on CDC2L2 is reported as 0%; in the assay on CDC2L5, 21%; with CDK11, 0%; in the assay on CDK2, 97.1%; in the assay on CDK3 it was 98.6%; in the assay on CDK4-cyclinD1, 79%. Further, the “%Inh” value in the assay on CDK4-cyclinD3 is 4%; in the assay on CDK4 it was 76%; in the assay on CDK5, 100%; with CDK7, 59%.

For the molecule `CC(C)(C)c1ccc2nccc(Nc3cccc(O)c3)c2c1` [GW856795], the “%Inh” value with CDC2L2 was found to be 0%; with CDC2L5 it was 36%; in the assay with CDK11, 17%; in the assay with CDK2 it was 0%; in the assay on CDK3, 0%; in the assay on CDK4-cyclinD1, 55%. The “%Inh” value in the assay on CDK4-cyclinD3 is recorded as 0%; in the assay on CDK4 it was 32%; with CDK5 it was 0%; with CDK7, 1%.

Consider `O=C(Nc1cccc(-c2nn3ncccc3c2-c2ccnc(Nc3ccccc3)n2)c1)c1c(F)cccc1F` [GSK198271], for which the “%Inh” value in the assay on CDC2L2 worked out at 18%; in the assay on CDC2L5 it was 0%; with CDK11 it was 0%; in the assay on CDK2, 0%; with CDK3, 8%; in the assay with CDK4-cyclinD1, 0%. In addition, the “%Inh” value with CDK4-cyclinD3, with CDK4, with CDK5 and with CDK7 was 0% each time.

With `FC(F)(F)c1ccc(/C=C/c2cncnc2Nc2ccc3[nH]c(Cc4ccccc4)nc3c2)cc1` [GW709199], the “%Inh” value in the assay with CDC2L2 was determined as 0%; in the assay on CDC2L5, 6%; in the assay with CDK11 it was 10%; in the assay with CDK2, 0%; in the assay on CDK3, 50%; in the assay with CDK4-cyclinD1, 23%. For the same molecule, the “%Inh” value with CDK4-cyclinD3 was 0%; in the assay with CDK4, 6%; in the assay with CDK5, 0%; in the assay on CDK7 it was 0%.

On to `COc1ccc(Nc2nccc(NCCNC(=O)c3cc4ccccc4s3)n2)cc1` [GSK1379896], for which the “%Inh” value in the assay with CDC2L2 is recorded as 1%; in the assay on CDC2L5, 0%; in the assay on CDK11, 10%; in the assay with CDK2, 0%; with CDK3, 5%; in the assay on CDK4-cyclinD1, 0%. For the same molecule, the “%Inh” value with CDK4-cyclinD3 is listed as 0%; with CDK4, 13%; with CDK5, 0%; in the assay with CDK7 it was 0%.

`COC(=O)Nc1nc2ccc(Oc3ccc(NC(=O)Nc4cc(C(F)(F)F)ccc4F)cc3)cc2n1C.Cl` [GW692089]: the “%Inh” value in the assay with CDC2L2 was determined as 10%; in the assay on CDC2L5, 0%; with CDK11 it was 43%; in the assay on CDK2, 0%; in the assay on CDK3, 0%; with CDK4-cyclinD1, 46%. Also, the “%Inh” value came to 0% in the assay with CDK4-cyclinD3, 26% in the assay with CDK4, 0% with CDK5 and 69% in the assay on CDK7.

Regarding `c1ccc(-c2cnc3nccnn23)cc1` [AH20685], the “%Inh” value with CDC2L2 was 18%; in the assay with CDC2L5, 0%; with CDK11 it was 0%; in the assay with CDK2, 0%; in the assay with CDK3 it was 2%; in the assay on CDK4-cyclinD1, 0%. Moreover, the “%Inh” value with CDK4-cyclinD3, in the assay with CDK4, in the assay on CDK5 and in the assay on CDK7 was 0% throughout.

Take `Cc1cccc(Nc2nc(N[C@H]3CCNC3)ncc2C(N)=O)c1.Cl` [GSK2197149]: the “%Inh” value in the assay with CDC2L2 is 74%; with CDC2L5 it was 0%; in the assay with CDK11 it was 0%; in the assay with CDK2, 0%; in the assay with CDK3, 0%; in the assay on CDK4-cyclinD1, 0%. For the same molecule, the “%Inh” value was determined as 1% with CDK4-cyclinD3, 0% in the assay on CDK4, 0% with CDK5 and 52% with CDK7.

For `Cc1ccc(C(=O)Nc2ccc(Nc3ccnc4cc(-c5nccs5)ccc34)cc2O)cc1.Cl` [GW494702], the “%Inh” value with CDC2L2 is 0%; in the assay with CDC2L5 it was 0%; in the assay with CDK11, 0%; with CDK2, 94.4%; in the assay on CDK3, 8%; in the assay with CDK4-cyclinD1, 39%. In addition, the “%Inh” value came to 0% with CDK4-cyclinD3, 43% in the assay with CDK4, 0% with CDK5 and 9% in the assay with CDK7.

Turning to `CN(C)Cc1ccc(-c2ccc3c(Nc4ccc(Oc5ccccn5)cc4)ccnc3c2)o1` [GW567148], the “%Inh” value in the assay with CDC2L2, in the assay on CDC2L5, in the assay on CDK11, with CDK2, in the assay with CDK3 and in the assay on CDK4-cyclinD1 was 0% each time. The “%Inh” value in the assay on CDK4-cyclinD3 came out at 0%; in the assay on CDK4, 25%; in the assay on CDK5, 0%; in the assay on CDK7, 62%.

Take `Fc1ccc(-c2ncn(C3CCNCC3)c2-c2ccnc(Oc3ccc(-c4ccccc4)cc3)n2)cc1` [SB-245391]: the “%Inh” value in the assay with CDC2L2 is 9%; in the assay on CDC2L5 it was 43%; with CDK11, 22%; in the assay on CDK2, 19%; in the assay with CDK3, 26%; in the assay on CDK4-cyclinD1 it was 0%. For the same molecule, the “%Inh” value in the assay on CDK4-cyclinD3 amounted to 34%; with CDK4, 15%; in the assay with CDK5 it was 0%; in the assay with CDK7 it was 41%.

As for `CCn1c(-c2nonc2N)nc2c(C#CC(C)(C)O)nc(OC[C@H](N)c3ccccc3)cc21` [GSK943949], the “%Inh” value in the assay with CDC2L2 was 0%; in the assay on CDC2L5, 2%; with CDK11 it was 0%; in the assay on CDK2, 0%; in the assay with CDK3 it was 0%; in the assay on CDK4-cyclinD1, 0%. Besides, the “%Inh” value with CDK4-cyclinD3 is 8%; in the assay with CDK4, 0%; in the assay on CDK5, 9%; with CDK7, 5%.

As for `COc1cccc(C(=O)Nc2cccc(Oc3ccc4nc(NC(=O)C5CC5)cn4n3)c2)c1`, the “%Inh” value with CDC2L2 came out at 17%; with CDC2L5 it was 2%; in the assay with CDK11, 8%; in the assay with CDK2 it was 0%; in the assay with CDK3, 0%; in the assay on CDK4-cyclinD1, 1%. Besides, the “%Inh” value with CDK4-cyclinD3, in the assay with CDK4, with CDK5 and in the assay on CDK7 was 0% each time.

Take `Cl.Cl.NCC(NC(=O)c1cc(-c2ccccc2)c(-c2ccnc3[nH]ccc23)s1)c1ccccc1` (stereo not drawn) [GSK1321561]: the “%Inh” value came to 11% with CDC2L2; 0% in the assay on CDC2L5; 8% with CDK11; 0% in the assay with CDK2; 8% in the assay with CDK3; 0% in the assay on CDK4-cyclinD1. The “%Inh” value with CDK4-cyclinD3 was 0%; in the assay on CDK4 it was 27%; in the assay on CDK5 it was 0%; in the assay with CDK7 it was 0%.

Consider `Cn1cc(-c2ccc3c(c2)CCN3C(=O)Cc2cccc(F)c2)c2c(N)ncnc21` [GSK2603358], for which the “%Inh” value was 21% with CDC2L2; 0% with CDC2L5; 96.7% with CDK11; 0% with CDK2; 7% in the assay on CDK3; 2% with CDK4-cyclinD1. Moreover, the “%Inh” value in the assay on CDK4-cyclinD3 was determined as 0%; in the assay on CDK4 it was 17%; in the assay with CDK5, 0%; in the assay with CDK7 it was 0%.
